Data on 35 molecules can be found in PubChem BioAssay.

Structures are written as SMILES.

In the first experiment the test system is Lefty1. The experiment can be described thus: Lefty1 protein binding to printed compounds – biochemical, small-molecule microarray, 635/667 nm fluorescence, primary screen (AID 1139). The note with it: fluorescence 635/667, higher = more signal.
For `[N-]=[N+]=NCc1ccccc1[C@@H]1OC(c2ccc(OCCCO)cc2)=N[C@]1(Cc1ccccc1)C(=O)NCC(O)CO` (stereo not given in full), the composite z-score was -1.3.
`COc1cc2c(cc1OC)CN(C(=O)[C@H]1[C@@H]3C(=O)O[C@@H](c4ccccc4)[C@@H](c4ccccc4)N3[C@@H](c3ccc(O)cc3)[C@]13C(=O)Nc1ccc(C#CCCO)cc13)CC2` yielded a composite z-score of 0.0938.
For `C=CCNC(=O)[C@@H]1[C@H]2C(=O)O[C@H](c3ccccc3)[C@H](c3ccccc3)N2[C@H](c2ccccc2OCCO)[C@@]12C(=O)N(C(=O)OCCOC)c1ccccc12`, the composite z-score came to 1.29.
Turning to `CC1(C)[C@@H]2CC(C(O)C3C=CC4C(=O)N(c5ccccc5)C(=O)C4N3Nc3ccc([N+](=O)[O-])cc3)=C[C@H]1C2` (stereo not given in full), the composite z-score is 0.619.
Still for that read-out and setting: the same measure for `C=CCNC(=O)[C@H]1[C@@H]2C(=O)O[C@@H](c3ccccc3)[C@@H](c3ccccc3)N2[C@@H](c2ccccc2OCCO)[C@]12C(=O)Nc1ccc(C#CCC(C(=O)OC)C(=O)OC)cc12`: 1.25.
Still for that read-out and setting: the same measure for `O=C1C2C=CC(C(O)c3cc(C(F)(F)F)cc(C(F)(F)F)c3)N(n3cnnc3)C2C(=O)N1Cc1ccccc1` (stereo not given): -0.264; for `COc1cc(NN2C(C(O)c3ccco3)C=CC3C(=O)N(c4ccccc4)C(=O)C32)cc(OC)c1OC` (stereo not given): 0.199.
On the same count and under the same terms, the same measure for `CN(C)CCCCCCNC(=O)[C@@H]1C[C@@H]2C(=O)N[C@@H](Cc3ccccc3)C(=O)N2[C@@H]1c1ccc(O)cc1`: 1.67; for `CC(C)NC(=O)[C@@]1(c2ccc([N+](=O)[O-])cc2)CC(=O)N(C2CCCCC2)[C@@H]1c1ccc(CO)cc1I`: -0.491.
Molecule `C=CC[C@]1(C(=O)NCc2ccccc2)N=C(c2ccc(OCCCO)cc2)O[C@H]1c1ccccc1N=[N+]=[N-]` had a composite z-score of 0.194.

Another experiment relates to wheat germ agglutinin (Triticum aestivum), Alexa647-labelled. The experiment can be described thus: Alexa647-WGA lectin binding to printed small molecules – biochemical, small-molecule microarray, 635/667 nm fluorescence, artefact control for SMM control-protein annotation, profiling panel (AID 1140).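 Also: score merges 667 nm feature emission with signal to noise over triplicate slides.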 The note with it: WGA-A647 binding, 635 nm fluorescence, higher = more signal.
`COc1ccc([C@H]2OC[C@@H]3C[C@@H](Cc4ccccc4)C(=O)N32)cc1` displayed a composite z-score of 0.208.
Take `COCCCNC(=O)[C@@H]1c2ccccc2C(=O)N(Cc2ccccc2Cl)[C@H]1c1ccc(CO)cc1`: the composite z-score is -0.0431.
For `O=C1C2C=CC(C(O)c3cccc4ccccc34)N(Nc3ccccc3F)C2C(=O)N1c1ccccc1` (stereo not given), the composite z-score turned out to be 1.4.
For the molecule `COC(=O)[C@@]1(CCS(=O)(=O)c2ccccc2)N=C(c2ccc(OCCCO)cc2)O[C@H]1c1ccccc1CN=[N+]=[N-]`, the composite z-score was found to be 1.01.
`C=C[C@H](OC)[C@@H](OC(=O)Nc1ccc(OC)cc1)c1ccc(O)c(F)c1` came in with a composite z-score of -1.28.
The same measure, in the same setting: the same measure for `C=CCC(OC(C)=O)[C@@H]1[C@@H](N(Cc2ccc(-c3ccccc3)cc2)C(=O)c2cccc3ccccc23)c2cc(OCCCO)ccc2N1C(=O)c1ccc(-c2ccccc2)cc1` (stereo not given in full): 0.556; for `C=CCOC(=O)[C@H]1[C@@H]2C(=O)O[C@@H](c3ccccc3)[C@@H](c3ccccc3)N2[C@@H](c2ccc(OCCOC(=O)[C@H]3C[C@H]4C(=O)N[C@@H](CCCC[N+](C)(C)C)C(=O)N4[C@H]3c3ccc(O)cc3)cc2)[C@]12C(=O)Nc1ccc(I)cc12`: 0.0577; for `COC(=O)[C@@]1(Cc2ccc(OC)cc2)[C@@H]2C(=CC(=O)[C@H]2CC(=O)C(=O)N2CCCC2)CN1C(=O)c1ccccc1`: 0.357.
As for `C[C@H]1NC(=O)[C@@]23C(=O)N[C@@H](Cc4ccccc4)C2[C@H](C)[C@@]2(C)O[C@H]2C3/C=C/C/C=C\CNC(=O)[C@@H]2CCCN2C1=O` (stereo not given in full), the composite z-score was found to be 0.765.
In turn, `O=C(OCc1ccccc1)C1=CCC2c3[nH]c4ccccc4c3C(=O)C1N2S(=O)(=O)c1ccccc1[N+](=O)[O-]` (stereo not given) registered a composite z-score of 0.743.
`COC(=O)[C@@]1(Cc2ccc(OC)cc2)[C@H]2c3cc(C(=O)N4CCCC4)n(Cc4ccc(C)c(F)c4F)c3C[C@H]2CN1C(=O)c1ccccc1` returned a composite z-score of 1.32.
`C=CCOC(=O)[C@H]1[C@@H]2C(=O)O[C@@H](c3ccccc3)[C@@H](c3ccccc3)N2[C@@H](c2ccc(OCCOC(=O)[C@H]3C[C@H]4C(=O)N[C@@H](CCCCNC(C)=O)C(=O)N4[C@H]3c3cccc(OCCO)c3)cc2)[C@]12C(=O)Nc1ccccc12` registered a composite z-score of 0.38.
`CC(C)c1ccc(NN2C(C(O)c3ccc(B(O)O)cc3)C=CC3C(=O)N(c4ccccc4)C(=O)C32)cc1` (stereo not given) yielded a composite z-score of 0.783.
Same read-out and setting: the same measure for `CCCC=C(CCC)[C@@H](NC(=O)c1cccs1)c1ccc(C(F)(F)F)cc1`: 0.83; for `COc1ccc(C#Cc2ccc3c(c2)[C@]2(C(=O)N3)[C@H](C(=O)Nc3nc4ccccc4s3)[C@H]3C(=O)O[C@H](c4ccccc4)[C@H](c4ccccc4)N3[C@@H]2c2ccc(O)cc2)cc1`: 1.18; for `CCCCCCc1nc(-c2cc(C)c(OC)c(C)c2)cc2c1[Si](C(C)C)(C(C)C)OC2`: -0.239.
`COCCOC(=O)N1C(=O)[C@@]2(c3cc(C#Cc4ccc(OC)cc4)ccc31)[C@H](c1ccccc1OCCO)N1[C@H](c3ccccc3)[C@H](c3ccccc3)OC(=O)[C@H]1[C@@H]2C(=O)NC[C@H](O)c1ccccc1` yielded a composite z-score of 0.889.
The molecule `COC(=O)C(CC#Cc1ccc2c(c1)[C@]1(C(=O)N2)[C@H](c2ccc(OCCO)cc2)N2[C@H](c3ccccc3)[C@H](c3ccccc3)OC(=O)[C@H]2[C@@H]1C(=O)N1CCc2cc(OC)c(OC)cc2C1)C(=O)OC` came in with a composite z-score of 0.423.
Same read-out and setting: the same measure for `COCCOC(=O)N1C(=O)[C@@]2(c3cc(C#CCC(C(=O)OC)C(=O)OC)ccc31)[C@H](c1ccccc1OCCO)N1[C@H](c3ccccc3)[C@H](c3ccccc3)OC(=O)[C@H]1[C@@H]2C(=O)N1CCN(c2ncccn2)CC1`: 0.63.
Consider `O=C(c1ccccc1)N1C(=O)[C@]2(COC(c3ccc(OCCCO)cc3)=N2)Cc2ccccc21`, for which the composite z-score came to 1.12.
As for `COc1ccc([Si](C)(C)[C@@H]2[C@@H](CCO)O[C@]3(C(=O)N(Cc4ccc(N(C=O)c5ccccc5)cc4)c4ccccc43)[C@H]2C)cc1`, the composite z-score was found to be 1.06.
`O=C1c2ccccc2[C@](Cc2ccccc2I)(C(=O)NCC(F)(F)F)[C@H](c2ccc(CO)cc2)N1Cc1ccccc1Cl` registered a composite z-score of 0.549.
The same measure, in the same setting: the same measure for `COCCOC(=O)N1C(=O)[C@@]2(c3cc(C#CCCO)ccc31)[C@H](C(N)=O)[C@H]1C(=O)O[C@H](c3ccccc3)[C@H](c3ccccc3)N1[C@@H]2c1ccc(O)cc1`: 0.115.
The same measure, in the same setting: the same measure for `C=C(CCCC)/C(=C/C[C@@H](OC(=O)c1ccncc1)c1ccc(OCCO)cc1)c1cc(C(=O)OC)ccc1OC`: 0.229.
On the same count and under the same terms, the same measure for `C=CCN1C(=O)[C@]2(O[C@H](CCn3cc([C@H](O)c4ccccc4)nn3)[C@@H]([Si](C)(C)c3ccc(OC)cc3)[C@@H]2C)c2ccccc21`: 0.417.
Regarding `[N-]=[N+]=NCc1ccccc1[C@@H]1OC(c2ccc(OCCCO)cc2)=N[C@]1(Cc1ccccc1)C(=O)NCC(O)CO` (stereo not given in full), the composite z-score came to 0.718.
With `COc1cc2c(cc1OC)CN(C(=O)[C@H]1[C@@H]3C(=O)O[C@@H](c4ccccc4)[C@@H](c4ccccc4)N3[C@@H](c3ccc(O)cc3)[C@]13C(=O)Nc1ccc(C#CCCO)cc13)CC2`, the composite z-score is 0.943.
In turn, `C=CCNC(=O)[C@@H]1[C@H]2C(=O)O[C@H](c3ccccc3)[C@H](c3ccccc3)N2[C@H](c2ccccc2OCCO)[C@@]12C(=O)N(C(=O)OCCOC)c1ccccc12` came in with a composite z-score of 0.478.
`CC1(C)[C@@H]2CC(C(O)C3C=CC4C(=O)N(c5ccccc5)C(=O)C4N3Nc3ccc([N+](=O)[O-])cc3)=C[C@H]1C2` (stereo not given in full) registered a composite z-score of 0.728.
For the molecule `C=CCNC(=O)[C@H]1[C@@H]2C(=O)O[C@@H](c3ccccc3)[C@@H](c3ccccc3)N2[C@@H](c2ccccc2OCCO)[C@]12C(=O)Nc1ccc(C#CCC(C(=O)OC)C(=O)OC)cc12`, the composite z-score worked out at 1.28.
`O=C1C2C=CC(C(O)c3cc(C(F)(F)F)cc(C(F)(F)F)c3)N(n3cnnc3)C2C(=O)N1Cc1ccccc1` (stereo not given) yielded a composite z-score of 1.05.
Still for that read-out and setting: the same measure for `COc1cc(NN2C(C(O)c3ccco3)C=CC3C(=O)N(c4ccccc4)C(=O)C32)cc(OC)c1OC` (stereo not given): 0.0464.
On the same count and under the same terms, the same measure for `CN(C)CCCCCCNC(=O)[C@@H]1C[C@@H]2C(=O)N[C@@H](Cc3ccccc3)C(=O)N2[C@@H]1c1ccc(O)cc1`: 0.715; for `CC(C)NC(=O)[C@@]1(c2ccc([N+](=O)[O-])cc2)CC(=O)N(C2CCCCC2)[C@@H]1c1ccc(CO)cc1I`: -0.0784.
`C=CC[C@]1(C(=O)NCc2ccccc2)N=C(c2ccc(OCCCO)cc2)O[C@H]1c1ccccc1N=[N+]=[N-]` showed a composite z-score of 1.23.
